Screening data from PubChem BioAssay.
Shown is part of a subset that was picked to be rich in hits.
PTHR1 agonist: agonists of human PTHR1 parathyroid hormone receptor; Potency, µM (series often up to 115 µM), for the others: at the highest dose activation, usual class: activators; HEK293 GP2 PTHR1 cells, GloSensor cAMP luminescence, 1 h; 410,000 compounds, 0.075% hits; further: potency means the concentration at half of the fitted maximal effect; nearly all actives have a fitted effect of over 55% in size
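HEK-293-derived GP2 cells expressing PTHR1 and a GloSensor cAMP reporter, 3,000/well, plated overnight, given luciferin plus IBMX (each 0.5 mM as added) for 1 h at 37 °C, then compound for 1 h at 37 °C. Luminescence was read after 15 min at room temperature.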
HEK293 tox: cytotoxic in the GLP-1 receptor inverse agonist counter-screen; 410,000 compounds, 0.13% hits; Potency, µM (titrated, usually from 38.3 µM), without a hit: top-dose activity change, negative = inhibition, usual class: inhibitors; HEK293 cAMP-luciferase reporter cells, luminescence, 24 h;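 further: loss of luciferase light is scored as toxicity; potency means the concentration at half of the fitted maximal effect; on the % scale 0 is the no-effect control and ±100 the full control effect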
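Seeding density was 200 cells/uL; after overnight-length (12 h) culture, 23 nL compounds went on for 24 h at 37 °C. Readout used a luciferase detection reagent, luminescence taken after 12 min at room temperature.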
RXFP1 ag: agonists of human relaxin receptor RXFP1. Q9HBX9. Potency, µM (highest dose often 57.5 µM), inactives show top-dose activation, hits mostly activators. HEK293T-RXFP1 cAMP TR-FRET, 30 min; response scale: percent of porcine relaxin response, buffer zero. AID 2676. 370,000 compounds, 0.3% hits; further: potency means the concentration at half of the fitted maximal effect; on the % scale 0 is the no-effect control and ±100 the full control effect; nearly all actives have a fitted effect of over 60% in size
Target sequence (Q9HBX9 whole entry, looked up): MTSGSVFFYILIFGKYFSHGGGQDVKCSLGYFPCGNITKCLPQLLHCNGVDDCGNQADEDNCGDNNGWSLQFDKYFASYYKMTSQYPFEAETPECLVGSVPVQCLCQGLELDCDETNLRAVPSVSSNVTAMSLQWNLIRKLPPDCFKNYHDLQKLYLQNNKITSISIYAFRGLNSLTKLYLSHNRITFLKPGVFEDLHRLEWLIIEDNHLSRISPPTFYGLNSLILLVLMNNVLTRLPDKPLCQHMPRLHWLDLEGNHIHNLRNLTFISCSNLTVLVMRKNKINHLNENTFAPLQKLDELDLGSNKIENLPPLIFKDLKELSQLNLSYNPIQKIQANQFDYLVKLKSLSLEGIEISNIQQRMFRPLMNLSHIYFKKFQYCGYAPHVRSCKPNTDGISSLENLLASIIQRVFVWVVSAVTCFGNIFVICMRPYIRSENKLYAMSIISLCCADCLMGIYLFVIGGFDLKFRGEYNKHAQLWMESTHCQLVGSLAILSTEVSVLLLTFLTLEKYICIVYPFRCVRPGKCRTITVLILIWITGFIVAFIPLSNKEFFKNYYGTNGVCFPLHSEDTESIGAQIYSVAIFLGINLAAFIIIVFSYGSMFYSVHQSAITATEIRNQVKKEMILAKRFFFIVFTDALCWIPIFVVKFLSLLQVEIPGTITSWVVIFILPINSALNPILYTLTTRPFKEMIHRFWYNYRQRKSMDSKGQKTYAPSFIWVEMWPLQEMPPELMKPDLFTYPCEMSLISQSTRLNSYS
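HEK293 cells stably expressing RXFP1, treated 30 min at 37C with compounds plus PDE4 inhibitor Ro 20174; cAMP measured by HTRF TR-FRET. Normalized to buffer and 29 nM porcine relaxin; EC50 by Hill fit.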
NPSR antagonist: blocks cAMP signaling of the human neuropeptide S receptor. Potency, µM (top dose mostly 38.3 µM), for the others: at the top dose activity change, negative = inhibition, hits mostly inhibitors. CHO-NPSR cells, cAMP TR-FRET, antagonist mode. 220,000 compounds, 1% hits. Q6W5P4; further: potency means the concentration at half of the fitted maximal effect; on the % scale 0 is the no-effect control and ±100 the full control effect; nearly all actives have a fitted effect of over 50% in size
TSHR antagonist: human thyrotropin receptor antagonism | 330,000 compounds, 0.2% hits | AID 504810 | activity change, negative = inhibition, % at 11.5 µM | P16473 | TSHR-expressing cells, TSH-stimulated cAMP HTRF, 2 h; stronger effect = lower value;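 active means activity change below a set negative limit, meaning inhibition stronger than a set level, cut at about -70% in these data; inconclusive means activity change between two set negative limits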; further: on the % scale 0 is the no-effect control and ±100 the full control effect
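Cell-based HTRF cAMP assay; TSHR cells + compound, TSH EC80 (4nM final), 2 h, 37 deg C. Lysis with anti-cAMP cryptate and cAMP-d2, 30 min RT, read 665/620 nm.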
RXFP1 antag: RXFP1 (human) relaxin receptor antagonism; Q9HBX9; HEK293-RXFP1, relaxin-stimulated cAMP HTRF, 30 min; stronger effect = lower value; activity change, negative = inhibition, % at 57.5 µM; 350,000 compounds, 0.59% hits;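 active means activity change of -60% or lower, but not beyond a set lower limit; inconclusive means change between -60% and -40%, or beyond the set limit; inactive means change above -40%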; further: on the % scale 0 is the no-effect control and ±100 the full control effect
* hit, by the source's call; i = inactive; ? = inconclusive; nt = no result given; [ ] = dose if it differs, or a comment. Unless noted, the call rests on the fitted dose curve; in most records, active means well fitted curve in the direction sought with a large enough effect; inconclusive means small, poorly fitted or top-dose-only effect, or another doubt; inactive means no such curve, though single readings can be large; an effect the other way counts as inactive or inconclusive.

SMILES	PTHR1 agonist	HEK293 tox	RXFP1 ag	NPSR antagonist	TSHR antagonist	RXFP1 antag
O=C(/C=C/c1ccc(Cl)cc1Cl)NC(=S)Nc1ccc(CN2CCOCC2)cc1	i	-0.6%	-0.6%	?	29.9	-6.7
O=c1[nH]c(/C=C\c2ccc(O)c(O)c2)nc(O)c1[N+](=O)[O-]	i	11.2µM*	5.6%	nt	-8.0	-21.4
CCOc1ccc(OCC(=O)NCCS(=O)(=O)N2CCN(c3cccc(Cl)c3)CC2)cc1	-24.1%	-3.7%	-2.1%	nt	nt	nt
COCCOC(=O)c1[nH]c2c(c1C)C(=O)C(C(=O)OC)C(C)C2 (stereo not drawn)	i	4.6%	0.1%	-9.3%[46.1 µM]	-5.6	nt
Cc1cccc(C)c1OCC(=O)N/N=C/c1cccnc1	-11.9%	12.6µM*	2.0%	nt	-7.4	8.2
CC(C)Cn1c(-c2csc3ccccc23)n[nH]c1=S	i	71.1%	-1.8%	-8.2%[46.1 µM]	-18.8	-2.4
O=C(NCCc1ccccc1)c1ccccc1Cl	-33.9%	18.3%	-0.1%	nt	15.8	-10.4
CCOC(=O)c1c(CSC(=N)N)n(-c2ccc(Br)cc2)c2cc(Br)c(OC(C)=O)cc12	i	1.4%	-0.4%	10µM*	2.8	-13.6
S=c1[nH]cc(-c2ccccc2)n1-c1cccc(Cl)c1	i	-9.0%	3.6%	-1.8%	-40.5	-20.0
CC(C)NC(=O)COc1coc(CN2CCN(c3ccccc3F)CC2)cc1=O	-17.5%	-14.7%	-1.0%	nt	-124.3*	-4.1
CCO[C@H](Cc1ccc(OCCc2ccc(OS(C)(=O)=O)cc2)cc1)C(=O)O	nt	nt	nt	nt	nt	-26.6
CCS(=O)(=O)c1nc(S(=O)(=O)c2ccc(Cl)cc2)c(N2CCN(C)CC2)s1	-6.1%	-2.7%	-1.0%	nt	52.7	21.5
NC(=O)C1CCN(c2nc(-c3ccc(Cl)cc3)cs2)CC1	nt	nt	nt	nt	-3.7	nt
Cc1ccc(N(Cc2cccs2)C(=O)C(C)Oc2ccc(Cl)c(C)c2)cc1 (stereo not drawn)	?	-25.2%	-2.0%	nt	nt	-99.9*
O=C(Nc1cccc2c(=O)cc(-c3nn[nH]n3)oc12)c1ccc(OCCCCc2ccccc2)cc1	nt	nt	nt	nt	nt	-29.0
CC1CCN(CC2CCN(C(=O)NCc3ccc(F)cc3)CC2)CC1	i	9.4%	1.3%	nt	nt	-0.2
COc1ccc(CCNC2=C(Cl)C(=O)N(CCc3ccc(OC)c(OC)c3)C2=O)cc1OC	-27.4%[57.5 µM]	56.7%	0.2%	?	-73.8*	-28.2
Cc1ccc(N=N/C(=C\O)C(=O)c2ccc(Cl)cc2)cc1	-30.0%	?	-0.6%	7.94µM*	3.3	-18.8
CCOC(=O)N1CCN(C(=O)c2ccc3c(=O)n(-c4ccc(OC)cc4)c(=S)[nH]c3c2)CC1	-18.2%	3.4%	-0.7%	-5.2%[46.1 µM]	-2.4	3.3
N#CCCSc1ncnc2c1oc1ccccc12	i	-0.6%	14.1µM*	?	180.3	10.3
COc1ccc(-c2cc(NC=O)c3ncc(-c4cccc(C(=O)N(C)C)c4)n3c2)cn1	0.7%	1.1%	nt	nt	nt	nt
Oc1c(Br)cc(Br)cc1/C=N/NC(=S)N[C@H]1CC2C=CC1C2 (stereo partly drawn)	-16.7%	20.9%	-0.5%	?	25.3	-71.6*
CCC(=O)NC(c1ccc(Cl)cc1Cl)c1ccc2cccnc2c1O (stereo not drawn)	9.4%	?	0.5%	nt	-4.7	-97.7*
COc1ccc(N2CCN(S(=O)(=O)CCNC(=O)Cc3ccc(-c4ccccc4)cc3)CC2)cc1	28.2µM*	6.8%	13.6%	nt	nt	6.4
COc1cc2c3nnc(-c4ccccc4)c-3cn(Cc3ccccc3F)c2cc1OC	i	4.0%	0.8%	10µM*	-17.7	-26.3
Oc1ccc(COCc2ccc(F)cc2)c2cccnc12	nt	nt	0.6%	nt	-8.4	nt
